Source: PubChem BioAssay AID1159580 (chemical genetic matrix, 2015)
Out of some 5,500 compounds screened, about 2,000 (36%) were called active. About 18% were inconclusive and are not listed. Cut-off read from the data, not from the text of the source: active = normalized growth mostly below about 0.91 (no sharp cut-off); inconclusive = no clear call, values can overlap the other calls; inactive = mostly above about 0.92. The list shows a part of the results.

Assay: chemical genetic growth profiling, strain panel (AID 1159580);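 note: tested at 20 µM; growth read once vehicle control cultures reached saturation at 30 °C; 1 = growth at the plate median or of vehicle wells; lower values mean less growth of the strain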
Conditions: growth OD

Measured: normalized growth

CC1(C)O[C@H]2[C@H](O)C[C@](O)(C(N)=O)C[C@H]2O1
inactive: S. cerevisiae deletion strains, locus YJR075W, strain HOC1, active compounds read low 1.03 | S. cerevisiae deletion strains, locus YKL009W, strain mrt4, active compounds read low 1.04 | S. cerevisiae deletion strains, locus YKL068W, active compounds read low 1.01 | S. cerevisiae deletion strains, locus YKL085W, strain MDH1 (second series), active compounds read low 1.03 | S. cerevisiae deletion strains, locus YKL085W, strain MDH1, active compounds read low 1.03 | S. cerevisiae deletion strains, locus YKL160W, strain elf1, active compounds read low 1 | S. cerevisiae deletion strains, locus YKL190W, strain CNB1, active compounds read low 1.02 | S. cerevisiae deletion strains, locus YKR001C, strain vps1, active compounds read low 1.06 | S. cerevisiae deletion strains, locus YKR026C, strain gcn3, active compounds read low 1.01 | S. cerevisiae deletion strains, locus YKR091W, strain srl3, active compounds read low 1.02 | S. cerevisiae deletion strains, locus YLL001W, strain dnm1, active compounds read low 0.999 | S. cerevisiae deletion strains, locus YLL026W, active compounds read low 1.01 | S. cerevisiae deletion strains, locus YLL041C, strain sdh2, active compounds read low 1.02 | S. cerevisiae deletion strains, locus YLR027C, strain aat2, active compounds read low 1.03 | S. cerevisiae deletion strains, locus YLR039C, strain RIC1, active compounds read low 1.25 | S. cerevisiae deletion strains, locus YLR058C, strain SHM2, active compounds read low 1.04 | S. cerevisiae deletion strains, locus YLR102C, strain apc9, active compounds read low 1.01 | S. cerevisiae deletion strains, locus YLR113W, strain HOG1, active compounds read low 1.02 | S. cerevisiae deletion strains, locus YLR221C, strain rsa3, active compounds read low 1.02 | S. cerevisiae deletion strains, locus YLR258W, strain gsy2, active compounds read low 1.01 | S. cerevisiae deletion strains, locus YLR262C, strain YPT6 (second series), active compounds read low 1.08 | S. cerevisiae deletion strains, locus YLR268W, strain sec22, active compounds read low 1.05 | S. cerevisiae deletion strains, locus YLR320W, strain mms22, active compounds read low 1.03 | S. cerevisiae deletion strains, locus YLR330W, strain CHS5, active compounds read low 1.02 | S. cerevisiae deletion strains, locus YLR342W, strain FKS1 (second series), active compounds read low 1.03 | S. cerevisiae deletion strains, locus YLR342W, strain FKS1, active compounds read low 1.01 | S. cerevisiae deletion strains, locus YLR357W, strain rsc2, active compounds read low 1.01 | S. cerevisiae deletion strains, locus YLR370C, strain arc18, active compounds read low 1.02 | S. cerevisiae deletion strains, locus YLR371W, strain rom2, active compounds read low 1.05 | S. cerevisiae deletion strains, locus YLR384C, strain iki3, active compounds read low 1.02 | S. cerevisiae deletion strains, locus YLR418C, strain cdc73, active compounds read low 1.09 | S. cerevisiae deletion strains, locus YML016C, strain PPZ1, active compounds read low 1.03 | S. cerevisiae deletion strains, locus YML032C, strain rad52, active compounds read low 1.03 | S. cerevisiae deletion strains, locus YML120C, strain ndi1, active compounds read low 1.01 | S. cerevisiae deletion strains, locus YML124C, strain tub3, active compounds read low 1.02 | S. cerevisiae deletion strains, locus YMR058W, strain fet3, active compounds read low 1.02 | S. cerevisiae deletion strains, locus YMR078C, strain ctf18, active compounds read low 1.03 | S. cerevisiae deletion strains, locus YMR125W, strain sto1, active compounds read low 1 | S. cerevisiae deletion strains, locus YMR129W, active compounds read low 1.01 | S. cerevisiae deletion strains, locus YMR205C, strain PFK2, active compounds read low 1.02 | S. cerevisiae deletion strains, locus YMR223W, strain ubp8, active compounds read low 1.05 | S. cerevisiae deletion strains, locus YMR231W, strain pep5, active compounds read low 1.01 | S. cerevisiae deletion strains, locus YMR307W, strain GAS1, active compounds read low 1.27 | S. cerevisiae deletion strains, locus YNL067W, strain RPL9B, active compounds read low 1.01 | S. cerevisiae deletion strains, locus YNL071W, strain lat1, active compounds read low 1.03 | S. cerevisiae deletion strains, locus YNL153C, strain GIM3, active compounds read low 1.05 | S. cerevisiae deletion strains, locus YNL183C, strain NPR1, active compounds read low 0.945 | S. cerevisiae deletion strains, locus YNL209W, strain ssb2, active compounds read low 1.02 | S. cerevisiae deletion strains, locus YNL233W, strain BNI4, active compounds read low 1.07 | S. cerevisiae deletion strains, locus YNL248C, strain rpa49, active compounds read low 1.01 | S. cerevisiae deletion strains, locus YNL250W, strain rad50, active compounds read low 1.06 | S. cerevisiae deletion strains, locus YNL271C, strain bni1, active compounds read low 1.04 | S. cerevisiae deletion strains, locus YNL298W, strain CLA4, active compounds read low 1.02 | S. cerevisiae deletion strains, locus YNL307C, strain MCK1, active compounds read low 1.03 | S. cerevisiae deletion strains, locus YNL322C, strain KRE1 (second series), active compounds read low 1.01 | S. cerevisiae deletion strains, locus YNL322C, strain KRE1, active compounds read low 1.02 | S. cerevisiae deletion strains, locus YNR049C, strain mso1, active compounds read low 1.02 | S. cerevisiae deletion strains, locus YNR052C, strain pop2, active compounds read low 1.03 | S. cerevisiae deletion strains, locus YOL012C, strain htz1 0.602 | S. cerevisiae deletion strains, locus YOL147C, strain pex11, active compounds read low 1.01 | S. cerevisiae deletion strains, locus YOR001W, strain rrp6, active compounds read low 1.04 | S. cerevisiae deletion strains, locus YOR061W, strain CKA2, active compounds read low 1.03 | S. cerevisiae deletion strains, locus YOR069W, strain VPS5, active compounds read low 1.02 | S. cerevisiae deletion strains, locus YOR070C, strain gyp1, active compounds read low 1.01 | S. cerevisiae deletion strains, locus YOR080W, strain dia2, active compounds read low 1.01 | S. cerevisiae deletion strains, locus YOR083W, strain WHI5, active compounds read low 1.02 | S. cerevisiae deletion strains, locus YOR106W, strain vam3, active compounds read low 1.01 | S. cerevisiae deletion strains, locus YOR136W, strain idh2, active compounds read low 1.04 | S. cerevisiae deletion strains, locus YOR144C, strain elg1, active compounds read low 1.01 | S. cerevisiae deletion strains, locus YOR184W, strain ser1, active compounds read low 1.06 | S. cerevisiae deletion strains, locus YOR231W, strain MKK1, active compounds read low 0.989 | S. cerevisiae deletion strains, locus YOR265W, strain rbl2, active compounds read low 1.01 | S. cerevisiae deletion strains, locus YOR270C, strain vph1, active compounds read low 1.06 | S. cerevisiae deletion strains, locus YOR290C, strain snf2, active compounds read low 1.03 | S. cerevisiae deletion strains, locus YOR316C, strain cot1, active compounds read low 1.02 | S. cerevisiae deletion strains, locus YPL051W, strain arl3, active compounds read low 0.997 | S. cerevisiae deletion strains, locus YPL055C, strain LGE1, active compounds read low 1.09 | S. cerevisiae deletion strains, locus YPL078C, strain atp4, active compounds read low 1.01 | S. cerevisiae deletion strains, locus YPL106C, strain sse1, active compounds read low 0.996 | S. cerevisiae deletion strains, locus YPL240C, strain hsp82, active compounds read low 1.01 | S. cerevisiae deletion strains, locus YPL241C, strain CIN2, active compounds read low 1.02 | S. cerevisiae deletion strains, locus YPL256C, strain CLN2, active compounds read low 0.995 | S. cerevisiae deletion strains, locus YPR119W, strain clb2, active compounds read low 1.03 | S. cerevisiae deletion strains, locus YPR141C, strain kar3, active compounds read low 1.03 | S. cerevisiae deletion strains, locus YPR163C, strain tif3, active compounds read low 1.04 | S. cerevisiae deletion strains, locus YPR167C, strain met16, active compounds read low 1.04 | S. cerevisiae deletion strains, strain wtn01, active compounds read low 1.03 | S. cerevisiae strains, strain wild type, active compounds read low 1.06
